# Measured values: article PMC7862700, “An all-to-all approach to the identification of sequence-specific readers for epigenetic DNA modifications on cytosine”
# What was measured:
# Experiment in all cases: DAPPL (digital affinity profiling via proximity ligation, sequencing); 10 mM Tris-HCl pH 7.5, 50 mM NaCl, 1 mM DTT, 4% glycerol, room temperature, 30 min; GST-TFs on glutathione beads, 16-mer random dsDNA library, 0.1% formaldehyde crosslink after washing; high values mean tight binding
# [1] = target: T1, FLI1 (Homo sapiens, UniProt Q01543 1-452); conditions: protein: recombinant; tags: N-terminal GST; dsDNA, one strand shown
# T1 sequence: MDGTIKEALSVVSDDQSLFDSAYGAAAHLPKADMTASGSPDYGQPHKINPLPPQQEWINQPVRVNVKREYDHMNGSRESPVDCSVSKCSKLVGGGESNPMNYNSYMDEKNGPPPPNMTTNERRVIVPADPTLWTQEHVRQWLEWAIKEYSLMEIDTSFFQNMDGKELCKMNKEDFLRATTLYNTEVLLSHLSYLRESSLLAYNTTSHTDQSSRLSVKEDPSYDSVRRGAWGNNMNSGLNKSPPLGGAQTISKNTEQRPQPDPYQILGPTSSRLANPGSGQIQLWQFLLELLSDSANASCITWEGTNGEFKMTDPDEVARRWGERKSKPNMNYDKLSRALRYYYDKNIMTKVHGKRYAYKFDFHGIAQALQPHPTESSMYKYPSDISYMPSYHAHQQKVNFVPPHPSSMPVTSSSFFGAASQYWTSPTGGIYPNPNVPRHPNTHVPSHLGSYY
# Procedure, shortened: (§1)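 Pools of DNA-barcoded human transcription factors, expressed in yeast as GST fusions on glutathione beads and combined with a tag-only sample, were incubated with 200 nmole of a 16-mer random double-stranded DNA library. Incubation took 30 min at room temperature in Tris/NaCl/DTT/glycerol buffer and was followed by washing, 0.1% formaldehyde crosslinking, proximity ligation (BsaI/T4 ligase, 1 h, 37 °C), PCR amplification and sequencing on an Illumina NextSeq500. Binding signal is the ratio of a hexamer's read frequency for a factor to its frequency for the tag-only sample.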
# [2] = target: T2, ELK1 (Homo sapiens, UniProt P19419 1-428); conditions: protein: recombinant; tags: N-terminal GST; dsDNA, one strand shown
# T2 sequence: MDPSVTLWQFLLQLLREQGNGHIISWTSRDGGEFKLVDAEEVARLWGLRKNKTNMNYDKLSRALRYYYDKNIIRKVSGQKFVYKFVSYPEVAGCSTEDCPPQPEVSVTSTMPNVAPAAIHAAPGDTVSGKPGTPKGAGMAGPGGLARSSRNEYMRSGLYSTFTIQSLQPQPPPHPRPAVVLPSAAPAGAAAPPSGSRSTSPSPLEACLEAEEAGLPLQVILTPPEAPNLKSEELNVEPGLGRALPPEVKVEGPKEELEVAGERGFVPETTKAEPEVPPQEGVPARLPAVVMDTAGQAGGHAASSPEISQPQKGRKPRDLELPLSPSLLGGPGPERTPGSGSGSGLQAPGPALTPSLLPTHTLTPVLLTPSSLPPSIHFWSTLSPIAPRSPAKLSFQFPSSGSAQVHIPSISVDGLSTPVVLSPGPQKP
# Procedure, shortened: as §1
# [3] = target: T3, GABPA (Homo sapiens, UniProt Q06546 1-454); conditions: protein: recombinant; tags: N-terminal GST; dsDNA, one strand shown
# T3 sequence: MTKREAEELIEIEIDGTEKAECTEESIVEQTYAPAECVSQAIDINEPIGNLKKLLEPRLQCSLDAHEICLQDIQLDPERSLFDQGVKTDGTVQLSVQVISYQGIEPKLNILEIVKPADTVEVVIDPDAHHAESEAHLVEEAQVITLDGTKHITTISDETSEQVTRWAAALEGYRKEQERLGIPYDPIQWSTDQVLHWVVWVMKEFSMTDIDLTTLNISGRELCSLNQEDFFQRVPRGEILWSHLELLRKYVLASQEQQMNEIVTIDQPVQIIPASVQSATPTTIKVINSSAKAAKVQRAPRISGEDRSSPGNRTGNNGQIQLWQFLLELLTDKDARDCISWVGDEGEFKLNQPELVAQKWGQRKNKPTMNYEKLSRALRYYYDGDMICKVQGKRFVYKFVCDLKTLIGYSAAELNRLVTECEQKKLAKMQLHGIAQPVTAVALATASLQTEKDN
# Procedure, shortened: as §1
# [4] = target: T4, ERG (Homo sapiens, UniProt P11308 1-479); conditions: protein: recombinant; tags: N-terminal GST; dsDNA, one strand shown
# T4 sequence: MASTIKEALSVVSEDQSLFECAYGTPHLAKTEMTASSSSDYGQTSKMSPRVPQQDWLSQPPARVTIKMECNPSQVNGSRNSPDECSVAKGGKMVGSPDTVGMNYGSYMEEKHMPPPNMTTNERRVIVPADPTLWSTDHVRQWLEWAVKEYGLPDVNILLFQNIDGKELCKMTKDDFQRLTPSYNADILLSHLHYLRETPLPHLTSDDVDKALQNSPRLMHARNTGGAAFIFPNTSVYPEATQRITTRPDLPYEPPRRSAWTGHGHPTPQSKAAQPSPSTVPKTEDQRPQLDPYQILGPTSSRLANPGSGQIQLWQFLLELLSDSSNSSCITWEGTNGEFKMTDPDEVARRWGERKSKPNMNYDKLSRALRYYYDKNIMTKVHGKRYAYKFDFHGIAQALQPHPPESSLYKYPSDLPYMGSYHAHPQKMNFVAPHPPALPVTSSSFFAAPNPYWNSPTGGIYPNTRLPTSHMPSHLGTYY
# Procedure, shortened: as §1
# [5] = target: ELF1 (Homo sapiens, UniProt P32519 1-619); conditions: protein: recombinant; tags: N-terminal GST; dsDNA, one strand shown
# Procedure, shortened: as §1
# [6] = target: T5, EHF (Homo sapiens, UniProt Q9NZC4 1-300); conditions: protein: recombinant; tags: N-terminal GST; dsDNA, one strand shown
# T5 sequence: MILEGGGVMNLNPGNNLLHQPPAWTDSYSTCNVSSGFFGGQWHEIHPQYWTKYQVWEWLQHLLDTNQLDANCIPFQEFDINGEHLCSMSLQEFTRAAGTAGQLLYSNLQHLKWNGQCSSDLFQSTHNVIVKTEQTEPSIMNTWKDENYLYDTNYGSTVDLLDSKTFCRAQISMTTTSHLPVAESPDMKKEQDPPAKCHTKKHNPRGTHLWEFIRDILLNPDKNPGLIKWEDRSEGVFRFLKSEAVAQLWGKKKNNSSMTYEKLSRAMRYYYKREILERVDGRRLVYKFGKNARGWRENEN
# Procedure, shortened: as §1
# [7] = target: SPI1 (Homo sapiens, UniProt P17947 1-270); conditions: protein: recombinant; tags: N-terminal GST; dsDNA, one strand shown
# Procedure, shortened: as §1
# [8] = target: SPIB (Homo sapiens, UniProt Q01892 1-262); conditions: protein: recombinant; tags: N-terminal GST; dsDNA, one strand shown
# Procedure, shortened: as §1
# [9] = target: T6, ELK3 (Homo sapiens, UniProt P41970 1-407); conditions: protein: recombinant; tags: N-terminal GST; dsDNA, one strand shown
# T6 sequence: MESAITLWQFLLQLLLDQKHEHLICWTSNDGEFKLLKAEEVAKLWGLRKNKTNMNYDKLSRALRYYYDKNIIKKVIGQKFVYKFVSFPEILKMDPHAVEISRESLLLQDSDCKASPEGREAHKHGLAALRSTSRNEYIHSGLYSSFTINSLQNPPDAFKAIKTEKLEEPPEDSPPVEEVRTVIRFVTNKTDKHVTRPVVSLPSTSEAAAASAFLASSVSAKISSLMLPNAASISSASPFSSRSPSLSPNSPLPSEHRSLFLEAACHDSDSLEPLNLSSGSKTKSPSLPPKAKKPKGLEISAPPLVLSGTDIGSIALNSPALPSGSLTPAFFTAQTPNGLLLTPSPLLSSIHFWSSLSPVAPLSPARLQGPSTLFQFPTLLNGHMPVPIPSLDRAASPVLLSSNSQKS
# Procedure, shortened: as §1
# [10] = target: T7, FEV (Homo sapiens, UniProt Q99581 1-238); conditions: protein: recombinant; tags: N-terminal GST; dsDNA, one strand shown
# T7 sequence: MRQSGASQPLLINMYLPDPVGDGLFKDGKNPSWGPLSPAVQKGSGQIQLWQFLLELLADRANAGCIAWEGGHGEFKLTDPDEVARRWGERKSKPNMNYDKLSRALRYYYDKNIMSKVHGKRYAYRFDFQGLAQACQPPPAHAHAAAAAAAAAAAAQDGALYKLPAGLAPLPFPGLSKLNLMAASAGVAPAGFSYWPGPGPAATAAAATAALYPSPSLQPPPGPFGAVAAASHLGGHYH
# Procedure, shortened: as §1
# [11] = target: ETV5 (Homo sapiens, UniProt P41161 1-510); conditions: protein: recombinant; tags: N-terminal GST; dsDNA, one strand shown
# Procedure, shortened: as §1
# [12] = target: HSF1 (Homo sapiens, UniProt Q00613 1-529); conditions: protein: recombinant; tags: N-terminal GST; chain copies: 3; dsDNA, one strand shown
# Procedure, shortened: as §1
# [13] = target: T8, SPIC (Homo sapiens, UniProt Q8N5J4 1-248); conditions: protein: recombinant; tags: N-terminal GST; dsDNA, one strand shown
# T8 sequence: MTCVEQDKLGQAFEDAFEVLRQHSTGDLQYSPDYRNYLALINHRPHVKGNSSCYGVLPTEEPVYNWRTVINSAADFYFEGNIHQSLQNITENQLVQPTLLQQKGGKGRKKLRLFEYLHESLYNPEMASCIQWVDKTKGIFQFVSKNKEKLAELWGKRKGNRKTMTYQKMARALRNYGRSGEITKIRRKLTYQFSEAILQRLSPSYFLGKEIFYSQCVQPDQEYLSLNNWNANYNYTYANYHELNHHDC
# Procedure, shortened: as §1
# [14] = target: ELF4 (Homo sapiens, UniProt Q99607 1-663); conditions: protein: recombinant; tags: N-terminal GST; dsDNA, one strand shown
# Procedure, shortened: as §1
# [15] = target: T9, ELK4 (Homo sapiens, UniProt P28324-2 1-405); conditions: protein: recombinant; tags: N-terminal GST; dsDNA, one strand shown
# T9 sequence: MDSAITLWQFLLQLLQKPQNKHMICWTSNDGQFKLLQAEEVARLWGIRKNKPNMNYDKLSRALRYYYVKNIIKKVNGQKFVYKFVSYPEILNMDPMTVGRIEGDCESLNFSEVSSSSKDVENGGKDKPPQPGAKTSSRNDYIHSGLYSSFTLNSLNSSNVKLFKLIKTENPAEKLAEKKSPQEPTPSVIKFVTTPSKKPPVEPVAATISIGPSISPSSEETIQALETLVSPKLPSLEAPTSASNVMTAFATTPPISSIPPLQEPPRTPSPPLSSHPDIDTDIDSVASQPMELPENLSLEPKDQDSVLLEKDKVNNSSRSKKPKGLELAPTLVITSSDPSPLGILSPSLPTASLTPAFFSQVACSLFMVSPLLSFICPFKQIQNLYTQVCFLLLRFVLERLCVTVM
# Procedure, shortened: as §1
# [16] = target: T10, ETV2 (Homo sapiens, UniProt O00321 1-342); conditions: protein: recombinant; tags: N-terminal GST; dsDNA, one strand shown
# T10 sequence: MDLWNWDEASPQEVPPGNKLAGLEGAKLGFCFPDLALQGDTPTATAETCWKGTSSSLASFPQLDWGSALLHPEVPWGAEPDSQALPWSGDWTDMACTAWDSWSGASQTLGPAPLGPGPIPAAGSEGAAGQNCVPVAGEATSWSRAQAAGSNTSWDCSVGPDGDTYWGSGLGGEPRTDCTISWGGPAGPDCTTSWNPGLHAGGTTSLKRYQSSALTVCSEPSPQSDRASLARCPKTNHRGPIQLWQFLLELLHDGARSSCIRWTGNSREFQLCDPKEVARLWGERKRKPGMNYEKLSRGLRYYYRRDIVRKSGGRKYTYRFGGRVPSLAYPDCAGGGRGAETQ
# Procedure, shortened: as §1
# [17] = target: T11, ELF3 (Homo sapiens, UniProt P78545 1-371); conditions: protein: recombinant; tags: N-terminal GST; dsDNA, one strand shown
# T11 sequence: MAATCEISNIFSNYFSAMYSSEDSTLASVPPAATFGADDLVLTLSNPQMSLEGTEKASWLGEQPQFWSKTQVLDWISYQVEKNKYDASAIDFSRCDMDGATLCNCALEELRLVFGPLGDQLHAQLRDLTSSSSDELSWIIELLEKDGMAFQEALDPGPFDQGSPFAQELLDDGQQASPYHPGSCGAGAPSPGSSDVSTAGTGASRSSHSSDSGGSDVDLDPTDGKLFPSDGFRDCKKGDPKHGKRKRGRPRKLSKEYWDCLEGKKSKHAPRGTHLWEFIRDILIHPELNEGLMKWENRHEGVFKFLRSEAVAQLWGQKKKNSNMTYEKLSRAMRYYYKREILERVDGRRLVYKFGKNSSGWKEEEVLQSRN
# Procedure, shortened: as §1
# [18] = target: CRX (Homo sapiens, UniProt O43186 1-299); conditions: protein: recombinant; tags: N-terminal GST; dsDNA, one strand shown
# Procedure, shortened: as §1
# [19] = target: ETV1 (Homo sapiens, UniProt P50549 1-477); conditions: protein: recombinant; tags: N-terminal GST; dsDNA, one strand shown
# Procedure, shortened: as §1
# ELF1, sequence (P32519 whole entry): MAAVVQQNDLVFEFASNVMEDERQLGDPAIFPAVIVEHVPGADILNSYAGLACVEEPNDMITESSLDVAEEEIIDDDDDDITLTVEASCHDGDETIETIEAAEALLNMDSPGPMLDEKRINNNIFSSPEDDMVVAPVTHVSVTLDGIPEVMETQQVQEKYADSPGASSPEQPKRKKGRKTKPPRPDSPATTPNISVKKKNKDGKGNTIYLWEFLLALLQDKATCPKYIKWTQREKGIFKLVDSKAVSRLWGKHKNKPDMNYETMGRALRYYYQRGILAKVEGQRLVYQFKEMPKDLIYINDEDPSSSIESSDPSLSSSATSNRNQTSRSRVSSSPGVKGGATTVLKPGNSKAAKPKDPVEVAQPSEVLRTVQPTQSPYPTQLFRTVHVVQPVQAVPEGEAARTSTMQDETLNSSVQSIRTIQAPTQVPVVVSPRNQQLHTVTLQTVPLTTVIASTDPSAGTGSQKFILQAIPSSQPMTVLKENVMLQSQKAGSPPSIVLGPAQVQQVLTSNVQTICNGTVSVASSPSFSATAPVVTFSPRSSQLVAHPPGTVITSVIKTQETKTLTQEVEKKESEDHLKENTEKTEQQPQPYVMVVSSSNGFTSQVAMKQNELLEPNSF
# HSF1, sequence (Q00613 whole entry): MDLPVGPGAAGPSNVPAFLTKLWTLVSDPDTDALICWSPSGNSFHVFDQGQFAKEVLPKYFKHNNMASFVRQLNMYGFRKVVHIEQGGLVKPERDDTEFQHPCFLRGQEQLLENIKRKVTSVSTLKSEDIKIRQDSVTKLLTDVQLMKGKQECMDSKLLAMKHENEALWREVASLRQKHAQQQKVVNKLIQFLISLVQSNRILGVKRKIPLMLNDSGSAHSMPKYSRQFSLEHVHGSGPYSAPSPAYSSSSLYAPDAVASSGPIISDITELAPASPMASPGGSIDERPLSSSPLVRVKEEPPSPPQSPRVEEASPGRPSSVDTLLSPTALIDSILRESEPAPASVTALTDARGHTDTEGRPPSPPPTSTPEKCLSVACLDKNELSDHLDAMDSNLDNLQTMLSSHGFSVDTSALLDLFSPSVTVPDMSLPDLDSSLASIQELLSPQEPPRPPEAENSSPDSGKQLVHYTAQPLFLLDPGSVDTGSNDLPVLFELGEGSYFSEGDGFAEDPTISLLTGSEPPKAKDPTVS
# SPIB, sequence (Q01892 whole entry): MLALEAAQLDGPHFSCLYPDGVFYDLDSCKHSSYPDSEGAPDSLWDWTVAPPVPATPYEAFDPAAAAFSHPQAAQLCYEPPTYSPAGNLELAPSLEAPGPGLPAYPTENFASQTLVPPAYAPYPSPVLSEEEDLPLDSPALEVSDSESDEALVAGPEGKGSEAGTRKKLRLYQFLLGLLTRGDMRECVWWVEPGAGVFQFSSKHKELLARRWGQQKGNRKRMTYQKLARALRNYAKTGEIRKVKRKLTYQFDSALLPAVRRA
# ETV5, sequence (P41161 whole entry): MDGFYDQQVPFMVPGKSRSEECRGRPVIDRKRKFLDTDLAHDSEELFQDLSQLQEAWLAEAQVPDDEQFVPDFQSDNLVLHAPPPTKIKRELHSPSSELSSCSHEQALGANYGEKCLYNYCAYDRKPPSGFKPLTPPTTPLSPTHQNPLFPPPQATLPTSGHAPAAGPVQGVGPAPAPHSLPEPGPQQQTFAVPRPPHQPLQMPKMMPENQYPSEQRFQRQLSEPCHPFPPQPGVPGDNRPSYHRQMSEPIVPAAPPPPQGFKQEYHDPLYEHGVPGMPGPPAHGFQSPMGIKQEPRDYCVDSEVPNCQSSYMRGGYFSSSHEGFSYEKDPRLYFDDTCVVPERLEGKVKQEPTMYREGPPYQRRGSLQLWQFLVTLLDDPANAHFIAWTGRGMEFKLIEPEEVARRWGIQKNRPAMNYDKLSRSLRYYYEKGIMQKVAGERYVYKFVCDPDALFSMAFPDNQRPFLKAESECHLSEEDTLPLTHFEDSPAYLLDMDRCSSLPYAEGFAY
# CRX, sequence (O43186 whole entry): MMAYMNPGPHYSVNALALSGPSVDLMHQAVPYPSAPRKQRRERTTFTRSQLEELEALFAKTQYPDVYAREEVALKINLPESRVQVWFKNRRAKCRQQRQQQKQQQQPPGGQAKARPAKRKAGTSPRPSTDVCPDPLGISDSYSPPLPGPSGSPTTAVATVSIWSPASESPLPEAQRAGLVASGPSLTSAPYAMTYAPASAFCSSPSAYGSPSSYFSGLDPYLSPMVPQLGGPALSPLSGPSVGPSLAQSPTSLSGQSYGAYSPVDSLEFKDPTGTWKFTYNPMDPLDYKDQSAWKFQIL
# ETV1, sequence (P50549 whole entry): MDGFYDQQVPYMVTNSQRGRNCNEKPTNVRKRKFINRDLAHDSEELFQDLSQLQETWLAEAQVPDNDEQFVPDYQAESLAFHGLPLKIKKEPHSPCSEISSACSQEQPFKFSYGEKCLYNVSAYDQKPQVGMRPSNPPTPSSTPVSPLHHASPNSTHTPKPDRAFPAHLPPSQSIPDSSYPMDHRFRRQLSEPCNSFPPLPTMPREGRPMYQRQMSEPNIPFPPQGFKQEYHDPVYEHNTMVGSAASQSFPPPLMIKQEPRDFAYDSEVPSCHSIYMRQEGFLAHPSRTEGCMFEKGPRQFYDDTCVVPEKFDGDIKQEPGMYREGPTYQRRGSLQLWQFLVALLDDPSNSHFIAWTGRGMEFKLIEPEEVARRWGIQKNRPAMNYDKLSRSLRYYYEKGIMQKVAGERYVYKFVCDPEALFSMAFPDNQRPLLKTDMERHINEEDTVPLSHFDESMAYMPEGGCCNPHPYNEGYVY
# ELF4, sequence (Q99607 whole entry): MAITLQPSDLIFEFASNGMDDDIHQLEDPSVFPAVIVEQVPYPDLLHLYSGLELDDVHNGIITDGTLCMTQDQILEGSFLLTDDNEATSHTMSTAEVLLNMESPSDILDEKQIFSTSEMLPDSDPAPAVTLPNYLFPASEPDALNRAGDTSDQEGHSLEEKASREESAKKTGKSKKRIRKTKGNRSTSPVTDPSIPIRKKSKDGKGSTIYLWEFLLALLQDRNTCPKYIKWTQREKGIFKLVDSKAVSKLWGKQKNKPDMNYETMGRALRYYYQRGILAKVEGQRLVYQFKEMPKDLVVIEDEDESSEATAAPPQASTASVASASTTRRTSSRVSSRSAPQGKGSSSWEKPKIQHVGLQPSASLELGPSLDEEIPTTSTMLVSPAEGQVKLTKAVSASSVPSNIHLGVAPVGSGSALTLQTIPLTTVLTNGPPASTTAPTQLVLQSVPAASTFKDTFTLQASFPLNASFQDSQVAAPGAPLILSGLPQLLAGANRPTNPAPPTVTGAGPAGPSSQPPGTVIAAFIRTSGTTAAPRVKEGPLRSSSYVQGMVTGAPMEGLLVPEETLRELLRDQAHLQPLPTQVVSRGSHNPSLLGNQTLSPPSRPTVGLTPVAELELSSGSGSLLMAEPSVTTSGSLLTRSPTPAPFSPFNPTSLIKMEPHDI
sequence,measurement,setting,value
ATACAA,binding signal,[1],"1.19 fold enrichment (6-mer frequency, TF over GST control)"
same,binding signal,[2],"1.15 fold enrichment (6-mer frequency, TF over GST control)"
same,binding signal,[3],"1.14 fold enrichment (6-mer frequency, TF over GST control)"
same,binding signal,[4],"1.1 fold enrichment (6-mer frequency, TF over GST control)"
same,binding signal,[5],"1.21 fold enrichment (6-mer frequency, TF over GST control)"
same,binding signal,[6],"1.15 fold enrichment (6-mer frequency, TF over GST control)"
same,binding signal,[7],"1.07 fold enrichment (6-mer frequency, TF over GST control)"
same,binding signal,[8],"1.09 fold enrichment (6-mer frequency, TF over GST control)"
same,binding signal,[9],"1.31 fold enrichment (6-mer frequency, TF over GST control)"
same,binding signal,[10],"1.09 fold enrichment (6-mer frequency, TF over GST control)"
same,binding signal,[11],"1.15 fold enrichment (6-mer frequency, TF over GST control)"
same,binding signal,[12],"1.03 fold enrichment (6-mer frequency, TF over GST control)"
same,binding signal,[13],"1.06 fold enrichment (6-mer frequency, TF over GST control)"
same,binding signal,[14],"1.17 fold enrichment (6-mer frequency, TF over GST control)"
same,binding signal,[15],"1.08 fold enrichment (6-mer frequency, TF over GST control)"
same,binding signal,[16],"1.04 fold enrichment (6-mer frequency, TF over GST control)"
same,binding signal,[17],"1.16 fold enrichment (6-mer frequency, TF over GST control)"
same,binding signal,[18],"1.07 fold enrichment (6-mer frequency, TF over GST control)"
same,binding signal,[19],"1.13 fold enrichment (6-mer frequency, TF over GST control)"
